Source: PubChem BioAssay (NCATS)
Records with an inconclusive call do not appear. Entries that show only a call come without a potency. The source made the active and inactive calls. Calls follow the shape of the full dose curve.

test: Cytotoxicity counterscreen for inhibitors of SARS-CoV-2 cell entry (AID 1645845); settings: cell viability (SARS-CoV-2 entry assay cells); series mostly up to 57.1 µM; also: nearly all actives have a fitted effect of over 50% in size
Method in brief: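 Counterscreen run in the same HEK293-ACE2 line as the pseudotyped-particle entry assay, without particles. Viability after 48 h at 37 C was read as ATP luminescence, scaled between cell-containing and cell-free wells.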
Potency is read from the fitted curve at half-maximal effect.

SMILES | Potency
Cc1cc([C@@H](C)Nc2ccccc2C(=O)O)c2nc(N3CCOCC3)cc(=O)n2c1 | inactive
CC(C)(C)c1cnc(CSc2cnc(NC(=O)C3CCNCC3)s2)o1 | inactive
Cc1cc2c(F)c(Oc3ncnn4cc(OC[C@@H](C)O)c(C)c34)ccc2[nH]1 | inactive
NC(=O)c1ccc(-c2nc(-c3ccc4c(c3)OCO4)c(-c3ccccn3)[nH]2)cc1 | inactive
C=CC(=O)Nc1cc2c(Nc3ccc(F)c(Cl)c3)ncnc2cc1C#CC(C)(C)N1CCN(C)CC1 | 25.1 µM (active)
Clc1ccc(C(c2ccc(Cl)cc2)n2cc[n+](CC(OCc3ccc(Cl)cc3Cl)c3ccc(Cl)cc3Cl)c2)cc1 (stereo not given) | 31.6 µM (active)
Cc1ccc(NC(=O)c2cccc(C(C)(C)C#N)c2)cc1Nc1ccc2ncn(C)c(=O)c2c1 | inactive
OCCC#Cc1nc(-c2ccc(F)cc2)c(-c2ccncc2)n1CCCc1ccccc1 | inactive
CCOc1ccn(-c2ccc(F)cc2)c(=O)c1C(=O)Nc1ccc(Oc2ccnc(N)c2Cl)c(F)c1 | inactive
COc1cc2nccc(Oc3ccc(NC(=O)C4(C(=O)Nc5ccc(F)cc5)CC4)cc3)c2cc1OC | inactive
COc1cccc2c1CCCC2CCCN1CCN(C2CCCCC2)CC1 (stereo not given) | inactive
CCCCCCCCCCC(CO)CCCCCCCC (stereo not given) | inactive
Cc1cccc(-c2[nH]c(C(C)(C)C)nc2-c2ccc3nccnc3c2)n1 | inactive
O=C(Nc1cccnc1)N1CCC(Cc2cccc(Oc3ccc(C(F)(F)F)cn3)c2)CC1 | 20 µM (active)
S=c1[nH]c2ccccc2s1 | inactive
Cn1c(=O)c(F)c(Nc2ccc(I)cc2F)c2c(=O)n(C[C@@H](O)CO)cnc21 | inactive
CCN(CC)CCCCNc1nc2cc(Cl)c(Cl)cc2nc1-c1ccc(-c2cccs2)s1 | inactive
CC(=O)NCCC(=O)N[C@@H](CCC(N)=O)C(=O)N[C@@H](CO)C(=O)N[C@@H](CCC(N)=O)C(=O)N[C@@H](CCC(N)=O)C(=O)N[C@H](C(=O)N[C@@H](Cc1ccccc1)C(=O)N[C@]1(C)CCCCCCC=CCCC[C@@](C)(C(=O)N[C@@H](CCC(N)=O)C(=O)N[C@@H](CC(N)=O)C(N)=O)NC(=O)[C@H](CC(C)C)NC(=O)[C@H](CC(C)C)NC(=O)[C@@H](CCCNC(=N)N)NC(=O)[C@H](Cc2c[nH]c3ccccc23)NC(=O)[C@H](CC(C)C)NC(=O)[C@H](CC(N)=O)NC1=O)[C@H](C)O | inactive
CC(C)(C)c1cc(NC(=O)Nc2ccc(-c3cn4c(n3)sc3cc(OCCN5CCOCC5)ccc34)cc2)no1 | inactive
NC(=O)c1c(OCc2c(F)cc(Br)cc2F)nsc1NC(=O)NCCCCN1CCCC1 | inactive

SMILES | Potency
CC(C)C(=O)Nc1ncc(-c2cc(C(F)F)nn2-c2c(Cl)cccc2Cl)s1 | inactive
COc1ccc(CCN2CCN(CCCc3ccccc3)CC2)cc1OC | inactive
COc1nc(-c2ccc3c(c2)OCO3)n(-c2ccc(NC(=O)CSc3ccccc3)cc2)n1 | inactive
CNC(=O)c1cc(Oc2ccc(NC(=O)Nc3cc(C(C)(C)C)nn3-c3ccc4ncccc4c3)c(F)c2)ccn1 | inactive
O=C(NCCS(=O)(=O)c1ccc(C(F)(F)F)cn1)c1ccc(Cl)cc1 | inactive
O=C(Nc1cc(C(F)(F)F)cc(C(F)(F)F)c1)c1cc(Cl)ccc1O | 1.58 µM (active)
CCCS(=O)(=O)Nc1ccc(F)c(C(=O)c2c[nH]c3ncc(Cl)cc23)c1F | inactive
Oc1cccc(-c2nc(N3CCOCC3)c3oc4ncccc4c3n2)c1 | inactive
C[C@@H](N)C1CCC(C(=O)Nc2ccncc2)CC1 (stereo not given in full) | inactive
CCCCc1ccc(NS(=O)(=O)c2ccc(C)c(C(=O)N3CCN(c4cccc(C)c4C)CC3)c2)cc1 | inactive
COc1ccc(OC)c(-c2nnc3ccc(-c4ccc(OC)c(O[C@@H]5CCOC5)c4)nn23)c1 | inactive
Cc1cnc(-c2cnc(NCCNc3ccc(C#N)cn3)nc2-c2ccc(Cl)cc2Cl)[nH]1 | inactive
O=C(O)[C@H](Cc1c[nH]c2ccccc12)N1C(=O)c2ccccc2C1=O | inactive
CC(C)(N)C(=O)N[C@H](COCc1ccccc1)C(=O)N1CCC2(CC1)CN(S(C)(=O)=O)c1ccccc12 | inactive
CN(C)C1CCN(C(=O)c2ccc(NC(=O)Nc3nc(N4CCOCC4)nc(N4CCOCC4)n3)cc2)CC1 | 6.31 µM (active)
N#CC[C@H](C1CCCC1)n1cc(-c2ncnc3[nH]ccc23)cn1 | inactive
COc1cc(N2CCC(N3CCN(C)CC3)CC2)ccc1Nc1ncc(Cl)c(Nc2ccccc2S(=O)(=O)C(C)C)n1 | 31.6 µM (active)
CCOC(CN1C(=O)[C@](CC(=O)Nc2ccc(C)cc2)(NC(=O)Nc2ccc(C)cc2)c2ccccc21)OCC | inactive
CC(C)Oc1cc(Nc2nc(N[C@@H](C)c3ccc(F)cn3)ncc2Cl)[nH]n1 | inactive
O=C(c1cc(Cc2n[nH]c(=O)c3ccccc23)ccc1F)N1CCN(C(=O)C2CC2)CC1 | inactive
